Test [1] concerns Plasmodium falciparum Sir2 (PF13_0152, Sir2A). As to the kind of experiment: pfSir2 binders on small-molecule microarrays, primary screen, biochemical, small-molecule microarray, 635 nm fluorescence (AID 1098).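 Also: score merges spot fluorescence intensity with its signal-to-noise ratio.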 The note with it: small-molecule microarray binding, fluorescence 635 nm; higher = more signal.
Test [2] is described as follows: small-molecule microarray binders of probe aDKK1, primary screen, biochemical, biotinylated probe, 635/667 nm fluorescence (AID 1099).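 Also: score merges 667nm spot fluorescence with signal to noise across triplicate slides.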 The conditions noted are these: higher = more signal.
Test [3] can be described thus: small-molecule microarray binders of probe aCHRDL2, primary screen, biochemical, biotinylated probe, 635/667 nm fluorescence (AID 1100). The note with it: higher = more signal.
Test [4] is described as follows: splicing luciferase reporter signal modulators, primary screen, spliceosome inhibition project, cell-based, HEK293, splice +/- reporter (AID 1101).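 Also: HEK293 cells carrying a splicing-competent luciferase reporter gene; test concentration not given here.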 The note with it: luminescence, 24 h, higher = more signal, called active from +8 up or from −8 down. In general terms: A reporter such as luciferase makes a cellular process visible.
For test [5], the target named is Fibroblast growth factor 10 (Homo sapiens) (UniProt O15520). As to the kind of experiment: FGF10 binders on small-molecule microarrays, primary screen, biochemical, small-molecule microarray, 635 nm fluorescence (AID 1102). The conditions noted are these: FGF10 binding, fluorescence 635 nm, higher = more signal.
Fibroblast growth factor 10 (Homo sapiens), sequence (O15520 whole entry, looked up): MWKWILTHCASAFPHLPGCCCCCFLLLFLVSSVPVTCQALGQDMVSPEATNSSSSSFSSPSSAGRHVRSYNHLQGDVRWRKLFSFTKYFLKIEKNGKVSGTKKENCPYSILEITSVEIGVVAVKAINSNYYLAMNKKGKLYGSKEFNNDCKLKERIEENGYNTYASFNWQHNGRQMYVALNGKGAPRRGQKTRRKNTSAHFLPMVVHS
In test [6] the test system is glycogen synthase kinase-3 (GSK3A per assay name; protocol says GSK3B). As to the kind of experiment: GSK3 binders on small-molecule microarrays, primary screen, biochemical, small-molecule microarray, 635 nm fluorescence, GSK3A (AID 1103). Also: the record names both GSK3A and GSK3B. The note with it: small-molecule microarray binding, fluorescence 635 nm; higher = more signal.
The target of test [7] is Epidermal growth factor receptor (Homo sapiens) (UniProt P00533). As to the kind of experiment: EGFR binders on small-molecule microarrays, primary screen, biochemical, small-molecule microarray, 635 nm fluorescence (AID 1104).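 Also: score merges 667 nm emission intensity with spot signal to noise over triplicate slides.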 The conditions noted are these: EGFR binding, higher = more signal.
Epidermal growth factor receptor (Homo sapiens), sequence (P00533 whole entry, looked up): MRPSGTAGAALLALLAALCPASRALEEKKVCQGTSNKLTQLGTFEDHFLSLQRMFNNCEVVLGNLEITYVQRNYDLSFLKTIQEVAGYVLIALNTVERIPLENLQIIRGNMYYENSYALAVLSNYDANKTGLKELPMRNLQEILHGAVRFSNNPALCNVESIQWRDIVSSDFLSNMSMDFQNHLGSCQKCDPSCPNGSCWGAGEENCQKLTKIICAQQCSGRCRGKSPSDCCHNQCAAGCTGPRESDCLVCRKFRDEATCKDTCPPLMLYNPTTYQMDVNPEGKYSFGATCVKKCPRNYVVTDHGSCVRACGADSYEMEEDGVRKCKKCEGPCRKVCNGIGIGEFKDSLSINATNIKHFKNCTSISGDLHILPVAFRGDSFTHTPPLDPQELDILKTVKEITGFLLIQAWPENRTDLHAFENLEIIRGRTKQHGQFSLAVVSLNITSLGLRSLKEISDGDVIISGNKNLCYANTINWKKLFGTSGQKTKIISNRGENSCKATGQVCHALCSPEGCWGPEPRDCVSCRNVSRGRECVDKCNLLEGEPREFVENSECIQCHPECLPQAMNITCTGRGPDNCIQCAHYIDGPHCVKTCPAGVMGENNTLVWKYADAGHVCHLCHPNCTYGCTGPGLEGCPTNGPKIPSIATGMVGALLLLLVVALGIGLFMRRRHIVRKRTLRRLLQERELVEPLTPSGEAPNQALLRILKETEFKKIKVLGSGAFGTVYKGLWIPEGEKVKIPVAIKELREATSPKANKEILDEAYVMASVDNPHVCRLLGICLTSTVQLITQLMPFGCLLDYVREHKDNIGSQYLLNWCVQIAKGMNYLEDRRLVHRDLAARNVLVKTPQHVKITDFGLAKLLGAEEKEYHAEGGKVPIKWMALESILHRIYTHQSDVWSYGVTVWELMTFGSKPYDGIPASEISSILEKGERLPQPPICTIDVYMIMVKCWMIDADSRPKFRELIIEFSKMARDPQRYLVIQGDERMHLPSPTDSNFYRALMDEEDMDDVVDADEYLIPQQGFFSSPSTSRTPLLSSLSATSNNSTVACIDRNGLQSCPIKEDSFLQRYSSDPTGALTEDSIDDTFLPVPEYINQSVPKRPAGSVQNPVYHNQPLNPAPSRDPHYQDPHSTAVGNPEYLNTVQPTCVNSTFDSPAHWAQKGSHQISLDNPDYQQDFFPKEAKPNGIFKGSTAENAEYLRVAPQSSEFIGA
Test [8] deals with Follistatin-related protein 3 (Homo sapiens) (UniProt O95633). As to the kind of experiment: FSTL3 binders on small-molecule microarrays, primary screen, biochemical, small-molecule microarray, 635 nm fluorescence (AID 1105).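 Also: score merges emission near 667 nm and signal to noise per printed spot across three slides.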 The note with it: FSTL3 binding, higher = more signal.
Follistatin-related protein 3 (Homo sapiens), sequence (O95633 whole entry, looked up): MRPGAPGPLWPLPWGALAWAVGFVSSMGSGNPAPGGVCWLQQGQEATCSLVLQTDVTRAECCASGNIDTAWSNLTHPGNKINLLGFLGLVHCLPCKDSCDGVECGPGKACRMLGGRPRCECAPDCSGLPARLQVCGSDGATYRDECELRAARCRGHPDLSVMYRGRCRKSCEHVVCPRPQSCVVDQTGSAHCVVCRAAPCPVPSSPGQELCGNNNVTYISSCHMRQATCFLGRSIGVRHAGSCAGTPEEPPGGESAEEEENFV
Test [9] has as its target Dickkopf-related protein 1 (Homo sapiens) (UniProt O94907). The experiment in a line: DKK1 binders on small-molecule microarrays, primary screen, biochemical, small-molecule microarray, 635 nm fluorescence scan (AID 1106).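 Also: score merges emission near 667 nm with signal to noise over three replicate slides.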 The conditions noted are these: DKK1 binding, higher = more signal.
Test [10] has as its system Inhibin beta A chain (activin A). The experiment in a line: INHBA (activin A) binders on microarrays, primary screen, biochemical, small-molecule microarray, 635 nm fluorescence scan (AID 1107).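 Also: mouse activin A protein probed at 4.33 µg/mL on printed slides; score merges bound-protein fluorescence near 667 nm with spot signal-to-noise.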 The conditions noted are these: small-molecule microarray binding, higher = more signal.
Test [11] has as its system Human papillomavirus type 1a protein E7 (residues 44-93). As to the kind of experiment: HPV1a E7 fragment binders on microarrays, primary screen, biochemical, small-molecule microarray, residues 44-93, 635 nm fluorescence (AID 1108).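 Also: E7 fragment applied at 1 µg/mL in TBST for 1 h at 4 C; score combines spot fluorescence with its signal to noise ratio.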 The conditions noted are these: small-molecule microarray binding, fluorescence 635 nm; higher = more signal.
Test [12] is described as follows: modulators of HCV replicon luciferase signal, primary screen, HCV replication inhibitor project, Huh7 cells, luciferase reporter (AID 1109).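 Also: huh7 hepatoma cells harbouring a luciferase neomycin HCV replicon reporter; luciferase luminescence as measure of HCV replicon replication; test concentration not given here.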 The conditions noted are these: 48 h, higher = more signal. (In general: A replicon is a self-replicating genome or part of one, used to study replication in cells.)
Test [13] concerns the target Left-right determination factor 2 (Homo sapiens) (UniProt O00292). As to the kind of experiment: LEFTY2 binders on small-molecule microarrays, primary screen, biochemical, small-molecule microarray, 635 nm fluorescence scan (AID 1110). The conditions noted are these: LEFTY2 binding, higher = more signal.
The target in test [14] is Calmodulin-1 (Homo sapiens) (UniProt P0DP23). The experiment in a line: CALM1 binders on microarrays, EGTA buffer, profiling panel, biochemical, small-molecule microarray, Cy5-labelled CALM1 (AID 1111).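 Also: labelled calmodulin applied in Tris saline Tween buffer holding calcium plus EGTA and DTT.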 The note with it: Cy5-CALM1 binding fluorescence, higher = more signal.
Test [15] has the same target. As to the kind of experiment: calcium-bound CALM1 binders on microarrays, profiling panel, artefact control for SMM control-protein annotation, biochemical, small-molecule microarray, Cy5-labelled CALM1, plus calcium (AID 1112).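 Also: score merges spot fluorescence with signal to noise from triplicate slides.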 The conditions noted are these: Cy5-CALM1 binding fluorescence, higher = more signal.
Test [16] can be described thus: small-molecule microarray binders of probe aWnt5a, primary screen, biochemical, biotinylated probe, 635/667 nm fluorescence (AID 1113).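 Also: score merges 667 nm fluorescence intensity with signal-to-noise per printed feature.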 The conditions noted are these: higher = more signal.
Test [17] can be described thus: small-molecule microarray binders of probe aShh, primary screen, biochemical, biotinylated probe, 635/667 nm fluorescence (AID 1114).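 Also: probe is biotin-labelled aShh protein from a stem cell growth factor screen; measures binding of labelled protein to compounds printed on the slide; score merges feature fluorescence at 667 nm with signal-to-noise.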 The conditions noted are these: higher = more signal.
A short description of test [18]: small-molecule microarray binders of probe aNog, primary screen, biochemical, biotinylated probe, 635/667 nm fluorescence (AID 1115).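 Also: probe is biotinylated aNog protein used at 0.15 µg/mL for 1 h at 4 C; z-score combines 667 nm fluorescence of each spot with its signal to noise.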 The note with it: higher = more signal.
In test [19] the target is Torsin-1A-interacting protein 1 (Homo sapiens) (UniProt Q5JTV8). As to the kind of experiment: LAP1 binders from COS7 cell lysate, primary screen, small-molecule microarray, 635/667 nm fluorescence (AID 1116). The conditions noted are these: COS7-hLAP1 lysate binding, 635 nm fluorescence, higher = more signal.
Torsin-1A-interacting protein 1 (Homo sapiens), sequence (Q5JTV8 whole entry, looked up): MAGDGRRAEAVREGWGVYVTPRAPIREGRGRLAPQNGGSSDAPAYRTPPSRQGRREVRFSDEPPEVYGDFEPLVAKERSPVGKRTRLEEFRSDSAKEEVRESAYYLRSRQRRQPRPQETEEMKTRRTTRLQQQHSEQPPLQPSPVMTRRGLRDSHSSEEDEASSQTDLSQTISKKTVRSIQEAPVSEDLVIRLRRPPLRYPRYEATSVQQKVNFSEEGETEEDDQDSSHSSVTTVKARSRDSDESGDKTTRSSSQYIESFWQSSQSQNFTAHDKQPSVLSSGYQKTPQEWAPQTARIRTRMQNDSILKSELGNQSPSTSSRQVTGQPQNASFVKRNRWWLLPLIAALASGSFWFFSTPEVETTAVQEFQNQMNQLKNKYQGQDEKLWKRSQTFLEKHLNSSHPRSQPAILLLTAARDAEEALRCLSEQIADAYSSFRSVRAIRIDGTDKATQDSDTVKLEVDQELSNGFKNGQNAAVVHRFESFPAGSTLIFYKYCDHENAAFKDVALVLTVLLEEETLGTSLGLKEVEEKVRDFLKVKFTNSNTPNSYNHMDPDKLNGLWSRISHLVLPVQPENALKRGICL
For test [20], the target named is Alpha-bungarotoxin (Bungarus multicinctus) (UniProt P60615). As to the kind of experiment: alpha-bungarotoxin binders on microarray, profiling panel, artefact control for SMM control protein annotation, biochemical, small-molecule microarray, Alexa647 label, 635/667 nm fluorescence (AID 1117). The note with it: alpha-BTX-A647 binding fluorescence, higher = more signal.
Alpha-bungarotoxin (Bungarus multicinctus), sequence (P60615 whole entry, looked up): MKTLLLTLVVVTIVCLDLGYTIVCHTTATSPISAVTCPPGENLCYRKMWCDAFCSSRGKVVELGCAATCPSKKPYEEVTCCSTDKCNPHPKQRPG

SMILES strings stand for the structures. Calls of active or inactive are those of the source.

Dickkopf-related protein 1 (Homo sapiens), sequence (O94907 whole entry, looked up): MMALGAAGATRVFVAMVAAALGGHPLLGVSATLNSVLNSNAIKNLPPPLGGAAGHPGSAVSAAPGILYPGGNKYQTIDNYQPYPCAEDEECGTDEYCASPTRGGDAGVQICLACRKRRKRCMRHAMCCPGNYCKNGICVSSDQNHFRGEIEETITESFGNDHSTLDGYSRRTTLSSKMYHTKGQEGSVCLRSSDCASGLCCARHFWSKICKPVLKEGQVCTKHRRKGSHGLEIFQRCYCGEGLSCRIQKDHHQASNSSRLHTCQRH
Left-right determination factor 2 (Homo sapiens), sequence (O00292 whole entry, looked up): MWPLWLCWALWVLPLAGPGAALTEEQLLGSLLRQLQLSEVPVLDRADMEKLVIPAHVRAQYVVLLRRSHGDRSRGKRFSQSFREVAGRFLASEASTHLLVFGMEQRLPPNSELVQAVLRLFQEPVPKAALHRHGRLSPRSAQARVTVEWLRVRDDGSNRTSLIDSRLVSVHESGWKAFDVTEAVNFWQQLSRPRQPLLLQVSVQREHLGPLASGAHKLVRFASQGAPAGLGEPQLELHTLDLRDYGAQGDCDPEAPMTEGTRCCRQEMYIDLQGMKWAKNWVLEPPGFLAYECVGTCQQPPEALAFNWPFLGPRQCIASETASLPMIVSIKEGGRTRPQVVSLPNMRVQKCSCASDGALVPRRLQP

`COC(=O)C(CC#Cc1ccc2c(c1)[C@]1(C(=O)N2)[C@H](C(N)=O)[C@H]2C(=O)O[C@H](c3ccccc3)[C@H](c3ccccc3)N2[C@@H]1c1ccccc1OCCO)C(=O)OC`: the composite z-score in [1] was 1.39; in [2], -0.109; in [3], 0.567; in [5], 0.785; in test [6] it was 1.15; in test [7], -0.0452. In addition, the composite z-score in test [8] is 0.385; in [9], -0.151; in test [10] it was -0.278; in test [11] it was 1.47; in test [13], 0.205; in test [14], 0.534. Moreover, the composite z-score in test [15] was 0.237; in [16], -0.0721; in test [17] it was -0.291; in test [18], -0.0604; in test [19], 1.87; in test [20], 1.19. For the same compound, the z-score was 1.09 (inactive) in test [4] and -3.34 in test [12].
As to `COC(=O)C(CC#Cc1ccc2c(c1)[C@]1(C(=O)N2)[C@H](c2ccc(OCCO)cc2)N2[C@H](c3ccccc3)[C@H](c3ccccc3)OC(=O)[C@H]2[C@@H]1C(N)=O)C(=O)OC`, the composite z-score was 1.01 in test [1]; -0.201 in [2]; 0.669 in test [3]; -0.122 in test [5]; -0.0277 in test [6]; -0.69 in test [7]. Further, the composite z-score in test [8] is 0.025; in [9], -0.531; in test [10], 0.161; in [11] it was 1.41; in test [13] it was -0.584; in [14] it was 0.627. For the same compound, the composite z-score in test [15] was -0.113; in [16] it was -0.156; in test [17], -0.123; in test [18] it was -0.14; in test [19], -0.358; in [20], 1.4. Also, the z-score is 0.373 (inactive) in test [4] and -1.68 in [12].
Regarding `CO[C@H]1O[C@H](CO)[C@@H](OC(=O)CCc2ccccc2)[C@@H]2OC(=O)[C@@H](Cc3ccc4ccccc4c3)C/C=C/C[C@H](Cc3ccc4ccccc4c3)C(=O)O[C@@H]12`, the composite z-score was 1.08 in [1]; -0.653 in test [2]; 0.46 in test [3]; -0.361 in [5]; -0.346 in test [6]; -0.691 in test [7]. Moreover, the composite z-score was 0.0223 in test [8]; -1.19 in test [9]; 0.499 in test [10]; 0.349 in test [11]; -0.817 in test [13]; -0.452 in test [14]. The composite z-score is -0.119 in test [15]; -0.202 in [16]; -0.0709 in test [17]; -0.266 in [18]; -0.0222 in test [19]; 1.33 in [20]. Besides, the z-score is -0.779 (inactive) in test [4] and 0.228 in test [12].
Turning to `COCCCNC(=O)[C@@]1(c2ccc([N+](=O)[O-])cc2)CC(=O)N(C2CCCCC2)[C@@H]1c1ccc(CO)cc1I`, the composite z-score was 1.62 in test [1]; 0.0269 in test [2]; 0.64 in [3]; 0.453 in test [5]; 1.16 in [6]; -0.323 in test [7]. In addition, the composite z-score was 0.102 in [8]; -0.582 in test [9]; 0.717 in [10]; -0.191 in test [11]; -0.199 in test [13]; 0.582 in [14]. The composite z-score was -0.0952 in test [15]; -0.0051 in [16]; -0.0904 in test [17]; 0.968 in test [18]; 1.17 in test [19]; 0.302 in [20]. The z-score in test [4] is -1.1 (inactive); in [12] it was -1.9.
As to `COc1cc(Cc2cc3c(c(CCc4ccccc4)n2)[Si](C(C)C)(C(C)C)O[C@H]3c2ccccc2)cc(OC)c1OC`, the composite z-score was 1.05 in test [1]; 0.0709 in test [2]; 0.366 in test [3]; -0.507 in [5]; -1.04 in test [6]; -0.4 in test [7]. For the same compound, the composite z-score in test [8] is -0.617; in [9], -0.308; in test [10], 0.87; in test [11] it was -1.18; in test [13], 0.151; in test [14] it was -0.448. In addition, the composite z-score is -0.425 in test [15]; -0.0107 in test [16]; -0.138 in [17]; -0.0827 in test [18]; 0.415 in test [19]; 0.537 in test [20]. Besides, the values for the z-score in test [4] and in test [12] were -1.06 (inactive) and -2.37, respectively.
As for `[N-]=[N+]=NCc1ccccc1[C@H]1OC(c2ccc(OCCCO)cc2)=N[C@@]1(Cc1ccccc1N=[N+]=[N-])C(N)=O`, the composite z-score in test [1] is 1; in test [2], 0.853; in test [3] it was 0.879; in test [5] it was 1.3; in [6], 1.29; in [7], 0.32. Moreover, the composite z-score worked out at 0.828 in [8]; 0.28 in test [9]; 1.02 in test [10]; 1.44 in [11]; 0.373 in test [13]; 1.1 in [14]. The composite z-score was 0.613 in test [15]; 0.117 in [16]; -0.111 in [17]; 0.924 in [18]; 0.154 in [19]; 1.03 in test [20]. Further, the z-score is -0.146 (inactive) in [4] and -1 in test [12].
`CC1C2C(CCCO)=CC(C3C(=O)N(C)C(=O)C23)N1Cc1cccc(OC(F)(F)F)c1` (stereo not given): the composite z-score in test [1] was determined as 1.47; in [2] it was 0.784; in test [3], 0.44; in [5], 0.684; in test [6], 1.3; in [7], 0.0422. Moreover, the composite z-score in test [8] was 0.231; in test [9] it was -0.124; in test [10], 0.527; in [11], 1.47; in test [13] it was 0.101; in test [14], 1.65. The composite z-score was 0.841 in test [15]; 0.0317 in [16]; 0.522 in test [17]; 1.64 in test [18]; 1.62 in test [19]; 1.42 in [20]. Moreover, the z-score in test [4] is -1.06 (inactive); in test [12], -0.75.

(Values after PubChem BioAssay.)
